Results reported in PubChem BioAssay AID1159580 (chemical genetic matrix, 2015).
Hit rate of the full screen: of about 5,500 compounds, about 2,000 (36%) were called active. Inconclusive results (about 18%) are left out. Cut-off read from the data, not from the text of the source: active = normalized growth mostly below about 0.91 (no sharp cut-off); inconclusive = no clear call, values can overlap the other calls; inactive = mostly above about 0.92. This is one part of the list.

Experiment: chemical genetic growth profiling, strain panel (AID 1159580);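 note: tested at 20 µM; growth read once vehicle control cultures reached saturation at 30 °C; 1 = growth at the plate median or of vehicle wells; lower values mean less growth of the strain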
Conditions: S. cerevisiae deletion strains, growth OD
[1] = locus YDL101C, strain DUN1, hits give low values
[2] = locus YHR030C, strain SLT2, hits give low values
[3] = locus YAR019C, strain CDC15, hits give low values
[4] = locus YBL105C, strain PKC1, hits give low values
[5] = locus YBR135W, strain CKS1, hits give low values
[6] = locus YBR136W, strain MEC1, hits give low values
[7] = locus YBR160W, strain CDC28, hits give low values
[8] = locus YDL017W, strain CDC7, hits give low values
[9] = locus YDL028C, strain MPS1, hits give low values
[10] = locus YDL108W, strain KIN28, hits give low values
[11] = locus YDL132W, strain cdc53, hits give low values
[12] = locus YDL214C, strain PRR2, hits give low values
[13] = locus YDR052C, strain DBF4, hits give low values
[14] = locus YDR054C, strain cdc34, hits give low values
[15] = locus YDR226W, strain ADK1, hits give low values
[16] = locus YDR477W, strain SNF1, hits give low values
[17] = locus YER123W, strain YCK3, hits give low values
[18] = locus YER133W, strain GLC7, hits give low values
[19] = locus YFL009W, strain cdc4, hits give low values
[20] = locus YFL029C, strain CAK1, hits give low values
[21] = locus YFR003C, strain YPI1, hits give low values
[22] = locus YFR019W, strain FAB1, hits give low values
[23] = locus YFR028C, strain CDC14, hits give low values
[24] = locus YGR040W, strain KSS1, hits give low values
[25] = locus YGR052W, strain FMP48, hits give low values
[26] = locus YGR092W, strain DBF2, hits give low values
[27] = locus YHR079C, strain IRE1, hits give low values
[28] = locus YHR082C, strain KSP1, hits give low values
[29] = locus YHR205W, strain SCH9, hits give low values
[30] = locus YIL147C, strain SLN1, hits give low values
[31] = locus YJL095W, strain BCK1, hits give low values
[32] = locus YJL128C, strain PBS2, hits give low values
[33] = locus YJL157C, strain FAR1, hits give low values
[34] = locus YJR016C, strain ILV3, hits give low values
[35] = locus YJR066W, strain TOR1 (second series), hits give low values
[36] = locus YJR066W, strain TOR1, hits give low values
[37] = locus YKL048C, strain ELM1, hits give low values
[38] = locus YKL067W, strain YNK1, hits give low values
[39] = locus YKL101W, strain HSL1, hits give low values
[40] = locus YKL193C, strain SDS22, hits give low values
[41] = locus YKL203C, strain TOR2, hits give low values
[42] = locus YLR113W, strain HOG1, hits give low values
[43] = locus YLR133W, strain CKI1, hits give low values
[44] = locus YLR403W, strain SFP1, hits give low values
[45] = locus YML070W, strain DAK1, hits give low values
[46] = locus YMR001C, strain CDC5, hits give low values
[47] = locus YMR205C, strain PFK2 (second series), hits give low values
[48] = locus YMR277W, strain FCP1, hits give low values
[49] = locus YNL006W, strain LST8, hits give low values
[50] = locus YNL020C, strain ARK1, hits give low values
[51] = locus YNL161W, strain CBK1, hits give low values
[52] = locus YNL183C, strain NPR1, hits give low values
[53] = locus YNL207W, strain RIO2, hits give low values
[54] = locus YNL222W, strain SSU72, hits give low values
[55] = locus YNL307C, strain MCK1 (second series), hits give low values
[56] = locus YOL078W, strain AVO1, hits give low values
[57] = locus YOL136C, strain PFK27, hits give low values
[58] = locus YOR061W, strain CKA2, hits give low values
[59] = locus YOR119C, strain RIO1, hits give low values
[60] = locus YOR231W, strain MKK1, hits give low values
[61] = locus YOR329C, strain SCD5, hits give low values
[62] = locus YPL031C, strain PHO85, hits give low values
[63] = locus YPL153C, strain RAD53, hits give low values
[64] = locus YPL204W, strain HRR25, hits give low values
[65] = locus YPL209C, strain IPL1, hits give low values
[66] = locus YPL256C, strain CLN2, hits give low values
[67] = locus YPR025C, strain CCL1, hits give low values
[68] = locus YPR106W, strain ISR1, hits give low values
[69] = locus YPR111W, strain DBF20, hits give low values
[70] = strain NNK1, hits give low values
[71] = strain TSCII, hits give low values

Measured: normalized growth

COC(=O)C1=C(Nc2ccc(Cl)cc2)CSC1
inactive: locus YAL013W, strain DEP1, hits give low values 0.956 | locus YBR229C, strain ROT2, hits give low values 0.967 | locus YCL061C, strain MRC1, hits give low values 0.959 | [1] 0.941 | locus YDR150W, strain NUM1, hits give low values 0.929 | locus YGR078C, strain PAC10, hits give low values 0.949 | locus YHR087W, strain rtc3, hits give low values 0.962 | locus YJR075W, strain HOC1, hits give low values 0.911 | locus YLR058C, strain SHM2 (second series), hits give low values 0.969 | locus YMR219W, strain ESC1, hits give low values 0.972 | locus YMR263W, strain SAP30, hits give low values 0.953 | locus YNL153C, strain GIM3, hits give low values 0.965 | locus YNL322C, strain KRE1, hits give low values 0.97 | locus YPL055C, strain LGE1, hits give low values 0.811
active: locus YDL134C, strain PPH21, hits give low values 0.773 | locus YEL061C, strain CIN8, hits give low values 0.771 | [2] 0.203 | locus YJL187C, strain SWE1, hits give low values 0.902 | locus YKL190W, strain CNB1, hits give low values 0.834 | locus YLR039C, strain RIC1, hits give low values 0.455 | locus YLR085C, strain ARP6, hits give low values 0.368 | locus YLR262C, strain YPT6, hits give low values 0.468 | locus YML094W, strain GIM5, hits give low values 0.833 | locus YMR307W, strain GAS1, hits give low values 0.417 | locus YNL298W, strain CLA4 (second series), hits give low values 0.676 | locus YNR030W, strain Alg12, hits give low values 0.759 | locus YOL006C, strain TOP1, hits give low values 0.522 | locus YPL241C, strain CIN2, hits give low values 0.742 | locus YPR135W, strain CTF4, hits give low values 0.314

Fc1ccc(N/N=C\Cc2nnnn2-c2ccccc2)c(F)c1
inactive: [3] 0.957 | [4] 0.951 | [5] 0.947 | [6] 0.952 | [7] 0.961 | [8] 0.956 | [9] 0.955 | [1] 0.967 | [10] 0.948 | [11] 0.952 | [13] 0.946 | [14] 0.904 | [15] 0.95 | [19] 0.954 | [20] 0.955 | [21] 0.955 | [23] 0.953 | [29] 0.622 | [30] 0.958 | [32] 0.963 | [34] 0.973 | [40] 0.954 | [46] 0.951 | [48] 0.952 | [49] 0.962 | [51] 0.954 | [53] 0.952 | [54] 0.954 | [56] 0.947 | [61] 0.964 | [65] 0.958 | [67] 0.956 | [68] 0.976 | [69] 0.97 | [70] 0.971 | [71] 0.945
active: [12] 0.554 | [16] 0.332 | [17] 0.283 | [18] 0.592 | [22] 0.414 | [24] 0.478 | [25] 0.302 | [26] 0.122 | [2] 0.387 | [27] 0.366 | [28] 0.571 | [31] 0.16 | [33] 0.519 | [35] 0.246 | [36] 0.356 | [37] 0.55 | [38] 0.427 | [39] 0.341 | [41] 0.481 | [42] 0.426 | [43] 0.55 | [44] 0.429 | [45] 0.249 | [47] 0.646 | [50] 0.536 | [52] 0.358 | [55] 0.189 | [57] 0.385 | [58] 0.222 | [59] 0.408 | [60] 0.328 | [62] 0.315 | [63] 0.359 | [64] 0.406 | [66] 0.537

Clc1ccccc1N/N=C\Cc1nnnn1-c1ccccc1
active: [26] 0.282 | [58] 0.567
inactive: [3] 0.982 | [4] 0.966 | [5] 0.962 | [6] 0.966 | [7] 0.97 | [8] 0.98 | [9] 0.972 | [1] 0.976 | [10] 0.974 | [11] 0.953 | [12] 0.904 | [13] 0.974 | [14] 0.96 | [15] 0.972 | [16] 0.898 | [17] 0.729 | [18] 0.91 | [19] 0.965 | [20] 0.966 | [21] 0.97 | [22] 0.831 | [23] 0.957 | [24] 0.91 | [25] 0.827 | [2] 0.924 | [27] 0.85 | [28] 0.951 | [29] 0.863 | [30] 0.971 | [31] 0.716 | [32] 0.951 | [33] 0.893 | [34] 0.96 | [35] 0.774 | [36] 0.888 | [37] 0.92 | [38] 0.89 | [39] 0.889 | [40] 0.966 | [41] 0.929 | [42] 0.923 | [43] 0.888 | [44] 0.814 | [45] 0.787 | [46] 0.967 | [47] 0.92 | [48] 0.969 | [49] 0.98 | [50] 0.878 | [51] 0.974 | [52] 0.89 | [53] 0.958 | [54] 0.973 | [55] 0.669 | [56] 0.962 | [57] 0.795 | [59] 0.924 | [60] 0.845 | [61] 0.971 | [62] 0.853 | [63] 0.832 | [64] 0.818 | [65] 0.967 | [66] 0.99 | [67] 0.973 | [68] 0.98 | [69] 0.963 | [70] 0.992 | [71] 0.963
